# High-throughput results as filed in PubChem.
# A selection: hits, their analogues and other compounds. The true share with any hit is near 2.3%.
# FBPA coupling cs: inhibits coupling enzyme system, counter-screen for aldolase hits | actives 0.67% (n = 290,000) | AID 2472 | coupling enzyme system counterscreen, AmpLite Red fluorescence | activity change, negative = inhibition, % at 58.2 µM, hits read low; in the data active = activity change below about -30%
#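 Counterscreen of the coupled detection system alone, without aldolase: glyceraldehyde-3-phosphate coupling enzymes plus AmpLite Red readout. Compounds at 57.5 uM final, 10 min RT preincubation, 20 min RT reaction, fluorescence 525/598 nm.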
# Tau fibril ThT: blocks human tau fibril formation measured by thioflavin T; P10636; Potency, µM (doses to about 57.4 µM), for inactives: at the highest dose activity, negative = inhibition, most hits filed as inhibitors; recombinant tau K18 P301L, heparin-induced fibrillization, ThT fluorescence; actives 2.1% (n = 270,000); note: potency is the fitted concentration of half-maximal effect; nearly all actives have a fitted effect of over 55% in size
#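 Tau K18 P301L fragment (15 uM unlabeled plus 0.24 uM Alexa 594-labeled) in 100 mM sodium acetate pH 7 with compound, fibrillization induced by 20 uM heparin for 6 hr at 37 C. Thioflavin T (30 uM) added, fluorescence read after 1 hr (ex 450, em 510 nm).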
# Tau FP inhib: blocks human tau fibril formation measured by polarization; P10636; K18 P301L tau heparin fibrillization, Alexa594 FP, 6 h; Potency, µM (titrated, usually from 57.7 µM), inactives show at the top dose activity, negative = inhibition, actives largely listed as inhibitors; actives 0.39% (n = 280,000); AID 1468; note: potency is the fitted concentration of half-maximal effect; nearly all actives have a fitted effect of over 55% in size
#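 Human tau K18 […] P301L fragment, 15 uM unlabeled plus 0.24 uM Alexa 594-labeled tau (final), with compound and 20 uM heparin in 100 mM sodium acetate pH 7; 6 hr at 37 C, then Alexa 594 FP read.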
# Tau fluor counter: counter-screen for tau fibril formation inhibitors; Potency, µM (titrated, usually from 57.7 µM), for inactives: at the highest dose activity change, negative = decrease; tau K18 P301L Alexa594 fluorescence, heparin fibrillization; actives 0.93% (n = 280,000); note: potency is the fitted concentration of half-maximal effect; nearly all actives have a fitted effect of over 55% in size
#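 Human tau K18 P301L (15 uM unlabeled, 0.24 uM Alexa 594-labeled) in 100 mM sodium acetate pH 7 with 20 uM heparin, 6 hr at 37 C. ThT 30 uM added, 1 hr ambient; Alexa 594 FP and total fluorescence read at 555/632 nm.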
# USP1-UAF1 inh: blocks the human USP1/UAF1 deubiquitinase complex. actives 0.23% (n = 390,000). Potency, µM (top dose mostly 57.1 µM), without a hit: at the highest dose activity change, negative = inhibition, most hits filed as inhibitors. recombinant USP1/UAF1, Ub-Rhodamine cleavage fluorescence. O94782; note: potency is the fitted concentration of half-maximal effect; nearly all actives have a fitted effect of over 60% in size
# Target sequence (O94782 whole entry, looked up): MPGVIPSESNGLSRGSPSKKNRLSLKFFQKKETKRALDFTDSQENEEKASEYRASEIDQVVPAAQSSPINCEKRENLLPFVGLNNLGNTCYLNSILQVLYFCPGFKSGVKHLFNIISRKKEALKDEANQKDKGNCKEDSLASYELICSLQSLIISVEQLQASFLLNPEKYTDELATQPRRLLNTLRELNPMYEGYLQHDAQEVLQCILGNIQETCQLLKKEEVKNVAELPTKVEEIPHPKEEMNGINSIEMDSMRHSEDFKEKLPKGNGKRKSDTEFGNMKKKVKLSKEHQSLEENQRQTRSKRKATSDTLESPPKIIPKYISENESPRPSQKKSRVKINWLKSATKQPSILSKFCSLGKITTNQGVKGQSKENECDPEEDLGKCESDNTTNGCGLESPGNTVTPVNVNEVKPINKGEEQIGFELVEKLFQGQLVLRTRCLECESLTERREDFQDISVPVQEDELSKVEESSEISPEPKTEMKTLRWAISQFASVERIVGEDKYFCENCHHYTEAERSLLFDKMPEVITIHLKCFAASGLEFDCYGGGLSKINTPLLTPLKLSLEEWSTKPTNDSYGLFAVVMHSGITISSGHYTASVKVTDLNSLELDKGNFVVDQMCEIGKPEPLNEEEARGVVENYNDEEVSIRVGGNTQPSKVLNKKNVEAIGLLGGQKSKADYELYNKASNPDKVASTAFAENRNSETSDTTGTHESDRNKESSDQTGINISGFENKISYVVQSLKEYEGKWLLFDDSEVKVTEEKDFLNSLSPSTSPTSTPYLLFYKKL
#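 In this screen, compounds sit with the deubiquitinase complex (1nM) for 15 min at room temperature before Ub-Rho is added at 150nM final. Fluorescence rise is then followed for 6 reads every 60 seconds.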
# Active calls of the source: *; ? = inconclusive; nt = no result given; [ ] = remark or other dose. Unless noted, calls come from the whole dose curve; as a rule, active = well fitted curve in the direction sought with a large enough effect; inconclusive = small, poorly fitted or top-dose-only effect, or another doubt; inactive = no such curve, though single readings can be large; an effect the other way counts as inactive or inconclusive. % is set by controls: 0 for no effect and ±100 for the full control effect.
SMILES,FBPA coupling cs,Tau fibril ThT,Tau FP inhib,Tau fluor counter,USP1-UAF1 inh
O=C(NNc1nc(-c2ccc(Cl)cc2)cs1)c1ccco1,2,?,-14%,?,-11%
COc1ccc(CNC(=O)Cn2ccc3cc(S(=O)(=O)N4CCCCC4)ccc32)c(OC)c1,nt,-6%,6%,-26%,?
Cc1ccc(S(=O)(=O)C(CNC(=O)C(=O)NCc2ccccc2C)c2cccs2)cc1 (stereo not drawn),nt,-9%,5%,-18%,1%
Cc1ccc(-c2cc(C(=O)O)c3cc(Br)ccc3n2)o1,-6,20µM*,?,-16%,-24%
O=C(N/N=C/C(Cl)=C/c1ccc([N+](=O)[O-])cc1)C(=O)Nc1ccccc1C(=O)O,9,3.2µM*,-7%,?,-9%
FC(F)(F)c1ccccc1-c1ccc2ncnc(NC3CC3)c2c1,-4,nt,nt,nt,nt
NS(=O)(=O)c1ccc(N=Nc2c(=O)[nH]n3c(=O)c4c([nH]c23)CCCC4)cc1,11,7.9µM*,5%,-29%,?
Cc1ccc(NC2CC(=O)N(c3ccc(N4CCCCC4)cc3)C2=O)cc1 (stereo not drawn),0,?,1%,-15%,-28%
O=C(Nc1ccc(N2CCOCC2)c(Cl)c1)c1ccc(Br)o1,-32*,?,?,?,-19%
CCN(CC)c1ccc(/C=N/Nc2nc3ccccc3[nH]2)cc1,-2,3.2µM*,?,7.9µM*[quencher],-13%
Cc1ccc(N2C(=O)C(Cl)=C(Nc3c(C)n(C)n(-c4ccccc4)c3=O)C2=O)cc1,4,28µM*,?,-27%,-19%
CCCCn1c(-c2ccsc2)nc2c1c(=O)[nH]c(=O)n2CCC,-31*,1%,-4%,-5%,-14%
Nc1ccc(-c2cc(-c3cccc(N)c3)nc(-c3ccccc3)n2)cc1,-1,?,1%,3.5µM*[quencher],-15%
CC1CCC(NC(=O)C2(C)Cc3ccccc3C(=O)N2Cc2ccc(Cl)cc2)CC1 (stereo not drawn),nt,1%,2%,1%,-25%
CC(=O)c1ccc(NC(=S)Nc2cccc3cnccc23)cc1,-62*,?,-16%,-23%,-3%
COc1ccc(-c2nc3ccccc3nc2-c2ccc(OC)cc2)cc1,-1,nt,nt,nt,-23%
CCOC(=O)Cc1csc(SCn2nnc3ccccc3c2=O)n1,-2,-11%,5%,-8%,-19%
CCCSc1cc(NCCOC(=O)CCC)c([N+](=O)[O-])c2nonc12,-3,?,9%,?,-19%
COc1ccc(C(=O)NCc2nnc(SCC(=O)Nc3ccccc3)n2-c2ccccc2)cc1,nt,-8%,-10%,-24%,1%
CN(C)c1ccc(N=C/C=C2\N(C)c3ccccc3C2(C)C)cc1,-3,5µM*,-7%,?,-21%
COC(=O)Oc1nsnc1N1CCOCC1,-1,?,?,-16%,2%
O=C(NCC1CCCO1)c1nn2c(C(F)(F)F)cc(-c3cccs3)nc2c1Br (stereo not drawn),0,nt,nt,nt,-1%
COc1ccc(NC(=O)Nc2nc3ccccc3s2)cc1,1,?,?,8.9µM*[quencher],-27%
COc1ccc(OC)c(C(=O)CSc2nc3cccnc3n2C)c1,-40*,-3%,2%,0%,-6%
COc1cc(S(=O)(=O)NCCc2c(C)[nH]c3ccc(C)cc23)ccc1Br,nt,?,?,14µM*[quencher],?
SMILES,FBPA coupling cs,Tau fibril ThT,Tau FP inhib,Tau fluor counter,USP1-UAF1 inh
Oc1c(C(c2ccc(Cl)cc2)N2CCOCC2)sc2nc(-c3ccco3)nn12 (stereo not drawn),nt,-5%,-4%,1%,9%
COc1ccc(C(=O)/C(=C/O)N=Nc2ccc(F)cc2)cc1,4,28µM*,-9%,-29%,-20%
CC(C)(C)c1ccc(-c2csc(NNC3=NCCCCC3)n2)cc1,-1,16µM*,?,?,-15%
N#CC1=C(N)C(C#N)(C#N)C(c2ccncc2)C2CN(C(=O)OCc3ccccc3)CC=C12 (stereo not drawn),2,25µM*,?,-15%,-23%
Cn1c(NCc2cc(Br)ccc2O)nc2ccccc21,-4,-5%,?,-27%,-16%
Cc1cccc(-c2nc3c4ccccc4n(CC(=O)Nc4cccc(F)c4)c(=O)n3n2)c1,nt,?,2%,?,-1%
Cc1ccc(C)c(Nc2nn3c(=O)c4ccc(C(=O)N(C)Cc5ccccc5)cc4nc3s2)c1,nt,?,-2%,-29%,-4%
COc1ccc(-n2c(NC(=O)c3ccc(Br)o3)c(C#N)c3nc4ccccc4nc32)cc1,-16,14µM*,-12%,?,nt
CCc1ccc(NC(=O)Cn2c(=O)n(Cc3nc(C)no3)c(=O)c3cc4c(cc32)OCO4)cc1,nt,0%,?,?,6%
O=C(CCn1cnc2onc(-c3ccc(F)cc3)c2c1=O)Nc1cccc(C(F)(F)F)c1,nt,14%,22µM*,?,6%
COc1ccc(Nc2cc(C)c3ccccc3n2)cc1,-9,?,10%,?,-21%
CCCc1cc(-c2[nH]ncc2-c2ccc(C(=O)OCC)o2)c(O)cc1O,-1,-14%,?,14µM*[quencher],-20%
CC1CCN(S(=O)(=O)c2ccc3nc(Nc4ccc(C#N)cc4)ccc3c2)CC1,nt,?,14µM*,?,-12%
C[C@@H](N)CCCP(=O)(O)O,nt,-5%,-3%,-11%,nt
COc1cccc(/C=C/C(=O)Nc2ccc(N3CCOCC3)cc2)c1OC,0,5.6µM*,2%,?,-12%
O=C(CN1c2ccccc2Sc2ccccc21)NNC(=O)Nc1ccc(Cl)cc1,1,nt,11%,5.6µM*[quencher],-6%
Nc1ccc(O)cc1C(=O)OCC(=O)C12CC3CC(CC(C3)C1)C2,-47*,-13%,14%,?,-12%
CC(C)C(=O)Nc1ccc2nc(SCC(=O)N3CCc4ccccc43)sc2c1,nt,1%,-3%,-17%,-12%
O=C(Nc1ccc(Cl)c(Cl)c1)Nc1nnc(CSc2ccccc2)s1,1,8%,3.5µM*,-29%,-1%
Cc1ccccc1NC(=S)Nc1cccc2cnccc12,-52*,?,-16%,-14%,-24%
CC(=O)Sc1nc(-c2ccccc2)[nH]c1S(=O)(=O)c1ccc(C)cc1,0,28µM*,40µM*,-30%,-15%
COc1ccccc1NC(=O)Cn1c(O)c(N=NC(=O)c2ccccc2O)c2ccccc21,0,?,-12%,-29%,-23%
CCOC(=O)C(CC)Sc1ncnc2c1c(-c1ccccc1)cn2-c1ccc(OC)cc1 (stereo not drawn),nt,-5%,-11%,-23%,-9%
Cc1cc(C(=O)N/N=C/c2ccc(O)c([N+](=O)[O-])c2)n[nH]1,6,?,-5%,-7%,-16%
CCCSC1=NC2(CCN(C(=O)NC3CCCCC3)CC2)N=C1c1ccc(OC)cc1,nt,-14%,-1%,-8%,-3%
